# Experimental data published in the supplement of paper PMC10849652.
# The full data set covers some 8,800 targets. This sample favours those with a hit. About 0.5% of all pairs of compound and target were hits. Values without a mark were called inactive.
# Legend:
# Test in all cases: log2 fold change, soluble protein after heating vs DMSO (PISA); higher = thermal stabilisation; K562 lysate, 10 uM; active = over 0.2 and 3.5 SD of the protein, either way, in both replicates (recomputed)
# [1] = compound: C1=CC=C(C=C1)[C@H](COC2=CC3=C(C=C2)NC(=O)N3)NC(=O)C4=CC=CN(C4=O)CC5=CC(=C(C=C5)F)F
# Outline: (§1)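 The values are log-two fold changes in thermal stability compared with solvent controls and come from duplicates. They were obtained by TMTpro 16plex LC-MS/MS, with channel sums equalised, on the supernatant after 21,000xg for 90 min. That supernatant came from crude K562 extract at 1 mg/mL protein treated with 10 μM compound for 30 min, heated for 3 min across 48°C-58°C, pooled and brought to 0.5% NP-40 at 4°C.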
# [2] = compound: CC1=C(SC2=C1C(=N[C@H](C3=NN=C(N32)C)CC(=O)N)C4=CC=C(C=C4)Cl)C
# Outline: as §1
# [3] = compound: CC1=C2C(=CC=C1)N=C(N(C2=O)C3=CC=CC=C3C)CN4C=NC5=C(N=CN=C54)N
# Outline: as §1
# [4] = compound: Cc1sc2c(c1C)C(c1ccc(Cl)cc1)=N[C@@H](CC(=O)OC(C)(C)C)c1nnc(C)n1-2
# Outline: as §1
# [5] = compound: c1ccc([C@@H]2C[C@H]2NC2CCNCC2)cc1
# Outline: as §1
# Chain of UniProt Q9BSG0 (Q9BSG0 whole entry, looked up): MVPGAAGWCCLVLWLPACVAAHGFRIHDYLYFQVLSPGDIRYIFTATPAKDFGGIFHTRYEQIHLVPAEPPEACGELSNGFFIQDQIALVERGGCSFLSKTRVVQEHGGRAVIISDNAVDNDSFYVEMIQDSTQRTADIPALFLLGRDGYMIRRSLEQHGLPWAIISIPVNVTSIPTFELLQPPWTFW
# Chain of UniProt P48736 (P48736 whole entry, looked up): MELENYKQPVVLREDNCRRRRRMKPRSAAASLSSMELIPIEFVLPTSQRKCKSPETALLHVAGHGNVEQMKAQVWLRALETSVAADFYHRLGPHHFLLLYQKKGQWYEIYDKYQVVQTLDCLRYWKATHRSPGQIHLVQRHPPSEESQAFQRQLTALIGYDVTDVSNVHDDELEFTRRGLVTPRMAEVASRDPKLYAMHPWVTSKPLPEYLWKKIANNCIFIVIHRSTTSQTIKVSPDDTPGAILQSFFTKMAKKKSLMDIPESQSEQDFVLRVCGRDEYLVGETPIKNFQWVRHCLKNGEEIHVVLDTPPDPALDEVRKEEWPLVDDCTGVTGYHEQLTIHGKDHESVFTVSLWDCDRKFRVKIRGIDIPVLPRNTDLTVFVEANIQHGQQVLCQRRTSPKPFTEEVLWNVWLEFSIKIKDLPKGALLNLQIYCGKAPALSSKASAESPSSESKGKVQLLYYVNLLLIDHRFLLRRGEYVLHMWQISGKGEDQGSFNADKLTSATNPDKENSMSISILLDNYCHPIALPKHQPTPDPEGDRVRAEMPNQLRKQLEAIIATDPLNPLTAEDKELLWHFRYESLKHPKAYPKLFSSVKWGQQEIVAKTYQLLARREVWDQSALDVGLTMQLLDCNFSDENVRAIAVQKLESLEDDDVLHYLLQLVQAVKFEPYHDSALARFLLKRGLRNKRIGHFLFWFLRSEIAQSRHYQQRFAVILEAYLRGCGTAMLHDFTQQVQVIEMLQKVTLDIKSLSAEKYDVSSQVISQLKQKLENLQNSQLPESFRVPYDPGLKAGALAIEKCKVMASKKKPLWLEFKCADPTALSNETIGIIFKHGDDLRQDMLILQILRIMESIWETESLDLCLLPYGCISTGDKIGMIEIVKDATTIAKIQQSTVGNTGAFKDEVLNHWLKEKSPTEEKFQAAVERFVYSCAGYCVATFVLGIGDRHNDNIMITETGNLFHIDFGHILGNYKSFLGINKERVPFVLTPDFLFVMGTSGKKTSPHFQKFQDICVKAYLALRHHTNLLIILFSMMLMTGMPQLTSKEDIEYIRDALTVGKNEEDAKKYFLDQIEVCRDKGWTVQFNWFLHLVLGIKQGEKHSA
# Chain of UniProt Q8NAV1 (Q8NAV1 whole entry, looked up): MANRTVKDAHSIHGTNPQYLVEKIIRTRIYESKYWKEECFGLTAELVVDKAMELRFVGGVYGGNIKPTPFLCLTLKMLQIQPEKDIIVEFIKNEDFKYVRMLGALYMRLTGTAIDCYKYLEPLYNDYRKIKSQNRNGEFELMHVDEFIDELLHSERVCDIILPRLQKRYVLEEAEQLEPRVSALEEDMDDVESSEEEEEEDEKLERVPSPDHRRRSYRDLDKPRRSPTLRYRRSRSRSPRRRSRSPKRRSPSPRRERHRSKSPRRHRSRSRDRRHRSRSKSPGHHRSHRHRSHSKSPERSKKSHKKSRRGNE
# Chain of UniProt O94806 (O94806 whole entry, looked up): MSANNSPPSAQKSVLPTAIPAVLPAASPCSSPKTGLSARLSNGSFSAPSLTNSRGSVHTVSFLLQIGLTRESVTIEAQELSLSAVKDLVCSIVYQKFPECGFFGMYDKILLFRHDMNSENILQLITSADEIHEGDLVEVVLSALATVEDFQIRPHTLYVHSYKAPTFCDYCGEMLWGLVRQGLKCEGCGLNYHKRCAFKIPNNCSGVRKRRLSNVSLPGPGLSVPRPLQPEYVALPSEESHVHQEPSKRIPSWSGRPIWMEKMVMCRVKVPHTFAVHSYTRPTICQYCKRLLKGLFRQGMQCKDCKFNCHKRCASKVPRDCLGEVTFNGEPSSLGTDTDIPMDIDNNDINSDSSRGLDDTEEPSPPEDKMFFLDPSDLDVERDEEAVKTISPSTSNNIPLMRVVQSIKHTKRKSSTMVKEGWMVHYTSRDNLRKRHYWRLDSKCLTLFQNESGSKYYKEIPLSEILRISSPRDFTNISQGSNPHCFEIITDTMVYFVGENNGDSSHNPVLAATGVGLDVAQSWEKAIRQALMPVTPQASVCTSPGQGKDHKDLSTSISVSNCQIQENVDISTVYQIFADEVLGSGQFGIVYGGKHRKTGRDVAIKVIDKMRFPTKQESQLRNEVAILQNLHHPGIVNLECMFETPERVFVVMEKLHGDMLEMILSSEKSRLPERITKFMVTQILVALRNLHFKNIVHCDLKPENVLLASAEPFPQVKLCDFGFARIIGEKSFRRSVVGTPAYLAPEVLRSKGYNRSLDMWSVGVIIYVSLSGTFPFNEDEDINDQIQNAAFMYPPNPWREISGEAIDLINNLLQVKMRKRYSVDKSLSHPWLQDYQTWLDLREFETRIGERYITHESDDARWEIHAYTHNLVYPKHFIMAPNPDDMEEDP
# Chain of UniProt Q8N4L2 (Q8N4L2 whole entry, looked up): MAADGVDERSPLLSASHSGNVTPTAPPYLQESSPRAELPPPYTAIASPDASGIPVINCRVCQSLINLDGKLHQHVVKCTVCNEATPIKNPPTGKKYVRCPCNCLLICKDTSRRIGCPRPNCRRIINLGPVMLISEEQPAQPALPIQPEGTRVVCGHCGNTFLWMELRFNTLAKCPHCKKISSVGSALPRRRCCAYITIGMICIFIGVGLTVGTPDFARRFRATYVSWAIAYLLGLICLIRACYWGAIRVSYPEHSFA
# Chain of UniProt Q5JRX3 (Q5JRX3 whole entry, looked up): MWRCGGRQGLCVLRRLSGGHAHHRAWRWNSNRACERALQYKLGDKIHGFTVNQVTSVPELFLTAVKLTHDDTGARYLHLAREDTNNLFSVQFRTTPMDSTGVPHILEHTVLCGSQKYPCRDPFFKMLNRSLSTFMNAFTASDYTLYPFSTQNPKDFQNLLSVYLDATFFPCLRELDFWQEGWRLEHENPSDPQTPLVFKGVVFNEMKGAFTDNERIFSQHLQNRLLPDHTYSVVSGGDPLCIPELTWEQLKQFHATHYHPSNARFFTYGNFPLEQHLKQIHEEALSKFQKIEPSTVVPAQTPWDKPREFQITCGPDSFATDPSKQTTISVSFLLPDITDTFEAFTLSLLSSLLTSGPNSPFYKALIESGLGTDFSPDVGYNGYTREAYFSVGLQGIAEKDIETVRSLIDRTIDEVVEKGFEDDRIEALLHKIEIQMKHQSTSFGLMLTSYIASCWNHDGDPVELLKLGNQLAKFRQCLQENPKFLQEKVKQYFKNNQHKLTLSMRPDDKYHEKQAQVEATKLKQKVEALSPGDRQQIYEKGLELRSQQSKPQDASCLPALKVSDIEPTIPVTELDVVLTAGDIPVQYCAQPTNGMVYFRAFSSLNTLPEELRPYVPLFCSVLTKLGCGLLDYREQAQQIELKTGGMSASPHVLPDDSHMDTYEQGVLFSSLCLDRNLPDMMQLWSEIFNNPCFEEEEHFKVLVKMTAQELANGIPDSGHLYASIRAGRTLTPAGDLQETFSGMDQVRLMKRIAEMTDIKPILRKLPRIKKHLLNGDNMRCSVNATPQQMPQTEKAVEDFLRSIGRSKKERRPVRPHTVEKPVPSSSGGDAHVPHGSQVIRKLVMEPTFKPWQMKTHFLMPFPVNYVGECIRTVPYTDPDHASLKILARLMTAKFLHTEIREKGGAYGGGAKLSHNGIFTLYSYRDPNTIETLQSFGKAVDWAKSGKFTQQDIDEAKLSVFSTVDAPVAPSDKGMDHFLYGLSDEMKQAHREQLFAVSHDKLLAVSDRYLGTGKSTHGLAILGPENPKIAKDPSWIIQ
# Chain of UniProt Q10713 (Q10713 whole entry, looked up): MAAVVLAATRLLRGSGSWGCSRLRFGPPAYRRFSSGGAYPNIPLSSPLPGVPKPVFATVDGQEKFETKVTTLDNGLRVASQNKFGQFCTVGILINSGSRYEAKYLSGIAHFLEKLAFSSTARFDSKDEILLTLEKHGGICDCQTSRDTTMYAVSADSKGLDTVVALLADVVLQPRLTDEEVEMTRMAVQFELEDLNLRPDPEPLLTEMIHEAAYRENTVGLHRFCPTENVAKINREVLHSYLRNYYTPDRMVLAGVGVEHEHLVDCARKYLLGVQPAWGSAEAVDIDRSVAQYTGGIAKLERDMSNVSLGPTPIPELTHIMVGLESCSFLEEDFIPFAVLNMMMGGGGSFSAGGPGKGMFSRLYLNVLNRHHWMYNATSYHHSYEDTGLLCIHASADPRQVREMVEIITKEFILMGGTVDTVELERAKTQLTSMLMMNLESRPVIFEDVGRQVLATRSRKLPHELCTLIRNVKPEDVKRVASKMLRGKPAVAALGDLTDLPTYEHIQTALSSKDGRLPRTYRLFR
# Chain of UniProt Q16816 (Q16816 whole entry, looked up): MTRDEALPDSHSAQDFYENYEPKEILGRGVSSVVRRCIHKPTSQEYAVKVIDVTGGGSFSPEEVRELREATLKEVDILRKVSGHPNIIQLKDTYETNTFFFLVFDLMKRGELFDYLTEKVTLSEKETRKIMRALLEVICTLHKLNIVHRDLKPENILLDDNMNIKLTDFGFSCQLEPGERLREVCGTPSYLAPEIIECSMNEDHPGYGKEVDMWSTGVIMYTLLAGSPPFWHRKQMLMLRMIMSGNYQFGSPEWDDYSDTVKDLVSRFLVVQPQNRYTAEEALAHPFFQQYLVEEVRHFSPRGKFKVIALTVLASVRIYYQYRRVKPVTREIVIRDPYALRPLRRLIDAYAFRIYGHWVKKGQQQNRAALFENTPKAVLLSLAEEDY
# Chain of UniProt Q9UMR5 (Q9UMR5 whole entry, looked up): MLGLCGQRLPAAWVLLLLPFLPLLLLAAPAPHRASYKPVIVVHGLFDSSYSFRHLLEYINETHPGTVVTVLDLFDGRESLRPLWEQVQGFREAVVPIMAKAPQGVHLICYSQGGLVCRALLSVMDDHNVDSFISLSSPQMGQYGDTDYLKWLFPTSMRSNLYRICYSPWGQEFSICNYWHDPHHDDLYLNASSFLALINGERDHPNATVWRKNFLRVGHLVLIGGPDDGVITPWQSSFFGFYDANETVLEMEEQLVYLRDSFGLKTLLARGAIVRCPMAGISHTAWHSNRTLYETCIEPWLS
Target,log2 fold change [1],log2 fold change [2],log2 fold change [3],log2 fold change [4],log2 fold change [5]
PRPF38A (UniProt Q8NAV1),0.034,-0.055,-0.08,-0.024,-0.133
PMPCA (UniProt Q10713),0.019,0.031,0.028,-0.013,-0.012
PITRM1 isoform 2 (UniProt Q5JRX3),0.158,-0.193,0.005,0.04,0.01
PPT2 isoform 3 (UniProt Q9UMR5),0.01,-0.03,-0.046,-0.048,-0.08
POLB (UniProt P06746),-0.02,-0.005,0.028,0.041,0.021
PIP4P2 (UniProt Q8N4L2),0.03,-0.068,-0.012,0.012,-0.106
PCBP2 (UniProt H3BRU6),0.166,-0.15,-0.208,0.104,-0.11
PRKCB isoform 2 (UniProt P05771),-0.007,-0.022,0.086,0.07,-0.005
PRKCA (UniProt P17252),0.01,-0.012,-0.061,0.021,0.089
POLR2F (UniProt U3KPV3),–,–,–,-0.113,–
PI4K2A (UniProt Q9BTU6),0.028,0.056,-0.007,-0.002,0.001
PRR4 (UniProt Q16378),–,–,-0.076,–,-0.269
POC5 (UniProt Q8NA72),0.016,-0.052,0.161,0.17,-0.097
PIP5K1A (UniProt Q99755),-0.058,0.067,–,0.059,-0.096
PCBP2 (UniProt F8VRH0),–,–,–,–,0.232
PRKAB2 (UniProt O43741),0.1,-0.012,0.009,-0.047,-0.418
PHKG1 isoform 2 (UniProt Q16816),–,–,-0.375,-0.054,-0.493
POLD3 (UniProt Q15054),-0.004,0.002,0.019,0,0.034
PTK2 isoform 2 (UniProt Q05397),0.07,0.081,–,-0.324,–
PPME1 (UniProt Q9Y570),0.057,-0.02,–,0.06,–
PLXND1 (UniProt Q9Y4D7),-0.039,0.082,–,0.029,–
PFN3 (UniProt P60673),–,–,0.072,–,-0.004
PRKD3 (UniProt O94806),0.035,0,0.206,–,-0.386
PDPK1 (UniProt O15530),–,0,-0.035,0.022,-0.069

Target,log2 fold change [1],log2 fold change [2],log2 fold change [3],log2 fold change [4],log2 fold change [5]
PNPLA4 (UniProt P41247),–,–,-0.009,0.201,-0.019
PRADC1 (UniProt Q9BSG0),0.267,0.021,–,-0.029,0.018
PDE4DIP (UniProt E9PS60),–,–,0.074,-0.12,-0.257
"PDIA4, A0A499FI48",–,–,–,0.083,0.564
PUF60 isoform 2 (UniProt Q9UHX1),0.091,0.109,0.035,–,0.238
POLA1 (UniProt P09884),0.006,0.01,0.037,-0.002,0.002
NA (UniProt Q4G0T1),–,–,–,-0.027,-0.025
PREP (UniProt H0Y5Y0),–,–,–,–,0.086
PIK3CG (UniProt P48736),-0.076,-0.065,0.109,-0.047,-0.105
PRG4 (UniProt Q92954),0.03,-0.081,–,-0.059,-1.18 (active)
PPP1R11 (UniProt O60927),-0.025,-0.095,–,0.014,0.001
PDF (UniProt Q9HBH1),-0.056,-0.007,-0.024,0.024,0.028
POM121C (UniProt A8CG34),0.058,0.042,–,–,-0.02
PIAS2 (UniProt O75928),–,–,0.001,0.046,–
PLEKHO2 (UniProt Q8TD55),-0.158,0.077,-0.076,-0.107,0.043
PIK3R2 (UniProt O00459),0.002,-0.058,0.272,0.024,-0.007
PHKA2 (UniProt P46019),-0.111,0.028,0.052,0.021,0.038
PES1 (UniProt O00541),0.027,0.016,0.019,0.016,0.02
PFN1 (UniProt I3L3D5),0.007,0.065,–,–,0.164
PLEKHA5 isoform 6 (UniProt Q9HAU0),0,-0.112,-0.06,-0.013,0.045
"PHGDH, A0A286YFE1",0.061,-0.111,–,-0.095,–
PFKFB2 (UniProt O60825),0.016,0.001,0.03,-0.001,-0.008
PRMT8 (UniProt Q9NR22),-0.016,0.031,0.01,-0.041,-0.147
PYGO2 (UniProt Q9BRQ0),0.064,0.031,–,0.024,0.011
